PubChem BioAssay (NCI)
About 83,000 compounds went through this panel and 20% of them were active in at least one assay; those are over-represented in the sample as a whole.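 96-well plates, one dose, 48 hours. Percent growth reported; active if below 10.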 Calls of active or inactive are those of the source.

The compounds below were run on KM12 colon (assay: NCI-60 one-dose screen, 48 h (100 = growth as untreated, 0 = no growth, -100 = all killed)). Conditions: 10 µM unless noted.

| Compound | growth |
| --- | --- |
| CCN1C(=O)N(CC)C2C1NN=c1s/c(=C\c3ccccc3F)c(=O)n12 (stereo unspecified) | 4.31% (active) |
| CS(=O)(=O)Nc1cncc(-c2ccc3ncnc(Nc4cncc(Cl)c4)c3c2)c1 | 84.7% (inactive) |
| C1CN(SSN2CCOCC2)CCO1 | 2.07% [100 µM] (active) |
| CS(=O)(=O)c1ccc(-c2cnn3ccc(-c4cccc(S(=O)(=O)C5CC5)c4)nc23)cc1 | 62% (inactive) |
| CN1C(=O)/C(=C\c2nc([P+](c3ccccc3)(c3ccccc3)c3ccccc3)c(N3CCOCC3)o2)SC1=S | 43.2% (inactive) |
| C=C(C)[C@@H]1CCC[C@]2(COS(=O)(=O)c3ccc(C)cc3)CC[C@]3(C)[C@@H](CC[C@@H]4[C@@]5(C)CCCNC(C)(C)[C@@H]5CC[C@]43C)[C@@H]12 | -25.2% (active) |
| O=C(NCCNc1nccc(Nc2ccc(S(=O)(=O)Nc3ccccn3)cc2)n1)c1cccc([N+](=O)[O-])c1 | 99% (inactive) |
| COc1cc2ncnc(Nc3ccc(S(=O)(=O)Nc4cc(C)on4)cc3)c2cc1OCCCN1CCN(c2ccc(F)cc2)CC1 | 107% (inactive) |
| CN(C)CC1CCC(CN(C)C)C1=O (stereo unspecified) | 115% (inactive) |
| N#CC1=C(N)Oc2c(ccc3ccccc23)C1c1ccccc1 (stereo unspecified) | 14.7% (inactive) |
| Cc1ccc(NC(=O)c2sc3nc(C)c(Br)c(C)c3c2N)cc1 | 74.8% (inactive) |
